The values that follow come from publication PMC6212790, “How bacterial xenogeneic silencer rok distinguishes foreign from self DNA in its resident genome”.

Whole data set: some 33,000 sequences, median “e-score” near -0.037, cut for the highest 2% near 0.34. The sample as a whole holds a higher share of the highest values than the screen did.

This assay has as its target T1, GST-Rok (full length) (Bacillus subtilis subsp. subtilis str. …, UniProt O34857 1-191).
T1 sequence: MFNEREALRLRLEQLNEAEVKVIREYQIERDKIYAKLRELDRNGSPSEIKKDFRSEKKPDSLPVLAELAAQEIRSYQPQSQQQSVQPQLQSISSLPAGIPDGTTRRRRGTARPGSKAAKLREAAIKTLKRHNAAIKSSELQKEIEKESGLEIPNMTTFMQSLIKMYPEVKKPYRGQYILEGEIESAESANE
Put plainly: protein binding microarray; Rok is a gene silencer of Bacillus subtilis; high values mean tight binding. The note with it: protein: recombinant; tags: GST (pTH5325, pDEST15-Magic modified); dsDNA, one strand shown. The method in brief: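 Every oligonucleotide joins a 25-mer constant primer to a 35-mer variable part drawn from a de Bruijn sequence of order 10, so each non-palindromic 8-mer appears at least 32 times and each palindromic 8-mer 16 times. The preference for every 8-mer is reported as a unitless, rank-based enrichment score (E-score). This score spans 0.5 for the most favored 8-mer to −0.5 for the most disfavored.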
Take TGATATAA: the binding signal came to 0.371 E-score. Consider CAGCTAGA, for which the binding signal is 0.0847 E-score. With GTAGTAGA the figure was 0.33 E-score; with AGTTAGGG, -0.0305 E-score.

For the sequence ATAGATAT, the binding signal was 0.374 E-score.

On to ACCTTATC, for which the binding signal is 0.155 E-score. With CTACAATA the figure was 0.291 E-score; with GTCATATA, 0.291 E-score. With GTATGTGA the figure was 0.247 E-score. Take GTAAACGA: the binding signal was -0.0497 E-score. With GATTTCGA the figure was 0.183 E-score; with ACGTTCTC, 0.0202 E-score; with AGTTTCCA, 0.18 E-score.

In the case of AACGAAGC, the binding signal came to -0.108 E-score. Regarding ACAGCATG, the binding signal turned out to be 0.0491 E-score. On to ATAGTCTG, for which the binding signal was 0.347 E-score. With CATCATTA the figure was 0.0295 E-score. With ACATTCTC the figure was 0.0677 E-score; with AATTACCC, 0.215 E-score; with ACTATATC, 0.331 E-score. With TGTTGTAA, the binding signal is 0.142 E-score. With ACGTGGGC the figure was -0.0245 E-score. With AACTACAC the figure was 0.335 E-score; with ATTTCTAA, 0.303 E-score; with TCAAGTAA, 0.154 E-score.

In the case of ACTACTGG, the binding signal turned out to be 0.224 E-score. With AAGTCTGA the figure was -0.121 E-score. With ACGTCATA the figure was 0.128 E-score. With ATCTTTCG the figure was 0.109 E-score; with AGACTAAA, -0.0347 E-score; with ATACACAT, 0.303 E-score. On to GCTACAGC, for which the binding signal is 0.0848 E-score. With TGTATTAA the figure was 0.241 E-score; with TAACTAGA, 0.224 E-score; with AACAACTA, 0.292 E-score. With ATTAAGAA the figure was 0.154 E-score. With AGATTCAA the figure was 0.0974 E-score; with AGAATCTA, 0.337 E-score.

Take AACTAGTC: the binding signal came to 0.206 E-score. With ACAGTACG the figure was 0.142 E-score; with AATACAGA, 0.0991 E-score; with AGGAAGAA, -0.0233 E-score. On to ATAATCTA, for which the binding signal was 0.352 E-score.

For ACTAGATA, the binding signal worked out at 0.402 E-score. With AAGTTTTG the figure was 0.00498 E-score. Consider CATAGTAA, for which the binding signal stood at 0.271 E-score. With AAATAGGC the figure was 0.00361 E-score; with AATGTAAT, 0.326 E-score. On to CATATTTA, for which the binding signal is 0.324 E-score.

As to GTATATAA, the binding signal turned out to be 0.278 E-score.

With ACTAGAAC, the binding signal turned out to be 0.296 E-score.

On to GCCTACAA, for which the binding signal is 0.107 E-score. With TGGTAGAA, the binding signal amounted to 0.468 E-score. With AAATAGAC the figure was 0.0132 E-score. With ACTACCAG the figure was 0.238 E-score. With TAGAAATA the figure was 0.409 E-score; with CTGTATAC, 0.216 E-score; with ACTTGCCG, -0.0504 E-score.

On to CAGACGAA, for which the binding signal is -0.0357 E-score. With CGCGATGC the figure was -0.0559 E-score; with CGACTATA, 0.151 E-score; with AATCTATA, 0.384 E-score. With AATATATT the figure was 0.41 E-score; with TACTTATA, 0.321 E-score; with CCTATGCC, -0.0371 E-score. As for CATTTTAC, the binding signal worked out at 0.349 E-score. With AGTAGGTA the figure was 0.404 E-score; with CGTTTGTC, -0.0759 E-score.

Turning to GATCTGAA, the binding signal amounted to -0.0373 E-score.

As to AGGTAGAA, the binding signal stood at 0.419 E-score. With GGACGCTA the figure was 0.000145 E-score; with CCATGTAC, 0.193 E-score.

On to AAACTAAG, for which the binding signal was 0.345 E-score.

In the case of TCAACCAA, the binding signal was determined as -0.0239 E-score.

For the sequence ACAAAACT, the binding signal is 0.085 E-score. With AAATTCTC the figure was 0.0375 E-score; with GAGTTTCA, -0.16 E-score. With GCGCATAC the figure was 0.0802 E-score; with ACGAGTTG, 0.149 E-score. With ACTAGTTA the figure was 0.44 E-score; with ATAGATTA, 0.301 E-score; with CGAAACTC, -0.0462 E-score. As for ACCGGCAT, the binding signal was -0.0275 E-score. With TTACTAAA the figure was 0.32 E-score; with ACCTTCAG, -0.119 E-score.

For the sequence ACTACTAA, the binding signal came to 0.386 E-score. With CTGGACTA the figure was 0.0592 E-score; with ATTAAATG, 0.0625 E-score; with AGTGAAGA, -0.00169 E-score. With ATAGACTA, the binding signal came out at 0.186 E-score. With GATGTACA the figure was 0.282 E-score. With CGGCTATC the figure was -0.0522 E-score; with CATAATAG, 0.243 E-score. With GAGTAGAA the figure was 0.202 E-score. With TACCAGCA, the binding signal amounted to 0.135 E-score. With GATAGTGA the figure was 0.162 E-score; with GCTAATTA, 0.325 E-score.

Regarding CGATATTA, the binding signal came out at 0.213 E-score. With GCAACTAC the figure was 0.308 E-score; with ATGAATTA, 0.353 E-score; with GGTAAATA, 0.299 E-score. With ATAATTAA the figure was 0.29 E-score; with TACTATAA, 0.439 E-score; with TATTACGA, 0.296 E-score.

On to CAACTACA, for which the binding signal is 0.18 E-score. With CAATCTAG the figure was 0.285 E-score; with AATACTAA, 0.37 E-score; with AGCAAAAG, -0.151 E-score. With ACATCAAG the figure was 0.00272 E-score. With GACTAGTC the figure was 0.224 E-score.

As for ACAGTAAC, the binding signal was 0.293 E-score. With ACAAGTAA the figure was 0.185 E-score; with ACTATAAG, 0.268 E-score. With CGAGCCAC the figure was -0.119 E-score; with AGTCAGCC, -0.00495 E-score. Take CCCTCGTA: the binding signal came out at -0.134 E-score. With ACTACCAT the figure was 0.352 E-score. With GAGTAGTA the figure was 0.311 E-score; with AGAAACTG, 0.12 E-score. Turning to TAAAACGA, the binding signal was 0.111 E-score. With GAATATAC the figure was 0.306 E-score. With CACTAATA the figure was 0.277 E-score; with AAATGATC, 0.143 E-score; with GAAGTATA, 0.169 E-score. With GTATTTGA the figure was 0.0869 E-score; with CATGCCGA, 0.0242 E-score; with CGTATATA, 0.28 E-score. Regarding TAAGAGCA, the binding signal stood at -0.127 E-score. Regarding AGTTTGAC, the binding signal was -0.0534 E-score. With CTCTAGAC the figure was -0.099 E-score.

On to CTTATGTA, for which the binding signal came to 0.111 E-score. With CTGAGATA the figure was 0.0758 E-score.

With AAATGTAG, the binding signal was 0.297 E-score. With GGTCTACA the figure was 0.0329 E-score; with TAATAGTA, 0.401 E-score. Take GTCTGGCA: the binding signal was -0.182 E-score.

In the case of AACTTATA, the binding signal amounted to 0.403 E-score. With AGTAAGGA the figure was -0.0123 E-score. With GTACGGTA the figure was 0.232 E-score; with AACTACAT, 0.419 E-score; with TTCTACAA, 0.392 E-score. With GTAAACTA the figure was 0.351 E-score; with CAAGGTCG, -0.126 E-score.

For the sequence TACCATAA, the binding signal worked out at 0.336 E-score. With CTATATTC the figure was 0.353 E-score.

As to CACTAGAA, the binding signal amounted to 0.224 E-score. With CGAAATTC the figure was 0.341 E-score; with AATTAAGG, 0.158 E-score.

As for GTAATTAC, the binding signal stood at 0.421 E-score. With GGTAACTA the figure was 0.305 E-score; with CAGAAGCG, -0.142 E-score; with AAATTTAC, 0.336 E-score. With GATCATTA the figure was 0.355 E-score; with CTTCTTTC, 0.0125 E-score; with AATAATGG, 0.103 E-score. With GGAAAATA the figure was 0.37 E-score; with ATAATAAC, 0.312 E-score; with ATTAGTAA, 0.314 E-score.

For GCACTCAA, the binding signal is -0.134 E-score. Consider GTAGCTAA, for which the binding signal stood at 0.373 E-score. With TAGTTTGA the figure was 0.347 E-score.

Regarding AAATTATA, the binding signal came out at 0.413 E-score. Turning to AACTTCAT, the binding signal was found to be 0.0811 E-score.

With AGTTTTAC, the binding signal was 0.301 E-score. Take GAACCAGC: the binding signal amounted to -0.148 E-score. With CTGTCCAC the figure was -0.116 E-score; with ATGTTGTA, 0.223 E-score; with AGATTGGC, 0.136 E-score. With ATTACCTA the figure was 0.382 E-score; with CGAAGAAA, 0.195 E-score; with CTGACCAC, -0.141 E-score.

CTACTTTA: the binding signal worked out at 0.31 E-score. In the case of TAGTAATA, the binding signal was 0.408 E-score. With ACTAGACG the figure was -0.0512 E-score.
